Compounds with a hit are over-represented: about 2% of the library has one in this group of screens.
CHO-K1 Ca antag = nonselective inhibitor or artifact in parental CHO-K1 cells. 360,000 compounds, 0.6% hits. inhibition, % at 3 µM. ATP-induced calcium, Fluo-8 fluorescence;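 active = inhibition above a per-plate cutoff, the plate's mean sample inhibition plus 3 SD, cut at about 24% in these data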;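 also: 0% = DMSO plus EC80 ATP and 100% = DMSO alone without ATP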
CHRM4 PAM = human M4 muscarinic receptor positive allosteric modulators, primary screen, CHO-K1 cells, Fluo-8 calcium fluorescence; AID 624126, 2012; Muscarinic acetylcholine receptor M4 (Homo sapiens), P08173; 360,000 compounds, 0.4% hits; activation, % at 3 µM; CHO-K1 hM4/Gqi5, ACh EC20; 0% = ACh EC20, 100% = maximal ACh;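 active = activation above its plate's cutoff, the mean activation of sample wells plus 3 SD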
Target sequence (P08173 whole entry, looked up): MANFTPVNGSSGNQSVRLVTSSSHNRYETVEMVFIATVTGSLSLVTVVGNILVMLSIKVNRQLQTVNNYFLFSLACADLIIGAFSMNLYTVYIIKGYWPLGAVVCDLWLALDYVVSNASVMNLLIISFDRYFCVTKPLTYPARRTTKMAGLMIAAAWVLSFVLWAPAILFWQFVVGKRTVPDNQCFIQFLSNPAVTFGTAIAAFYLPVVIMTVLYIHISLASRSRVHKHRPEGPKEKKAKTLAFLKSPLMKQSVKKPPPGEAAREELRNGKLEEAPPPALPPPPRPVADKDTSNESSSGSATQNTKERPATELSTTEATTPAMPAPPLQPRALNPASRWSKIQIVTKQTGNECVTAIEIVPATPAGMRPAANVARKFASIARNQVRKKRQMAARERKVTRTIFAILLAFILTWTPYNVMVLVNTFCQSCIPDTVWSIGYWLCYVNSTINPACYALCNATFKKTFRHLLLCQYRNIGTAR
M4 ag = human M4 muscarinic receptor agonists, primary screen, CHO-K1 cells, Fluo-8 calcium fluorescence; Muscarinic acetylcholine receptor M4 (Homo sapiens), P08173; CHO-K1 hM4/Gqi5; vehicle 0%, full acetylcholine response 100%; activation, % at 3 µM; 360,000 compounds, 0.14% hits; AID 624127, 2012;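 active = activation above the run mean over all test wells plus 3 SD, cut at about 32% in these data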;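 also: peak over basal fluorescence ratio per well then scaled between controls; 0% = DMSO wells and 100% = acetylcholine at EC100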
M1 PAM parental = nonselective calcium activators in parental CHO-K1 cells, primary screen, counter-screen for M1 PAM project, cell-based, Fluo-8 calcium fluorescence, full deck, 1536-well; activation, % at 3 µM; ATP EC20; 0% at ATP EC20, 100% at ATP max; 360,000 compounds, 0.02% hits;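 active = activation above the run cutoff, the mean activation of all test compounds plus 3 SD, cut at about 40% in these data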;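 also: peak over basal fluorescence ratio in a 140 s read after ATP addition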
CHRM4 antagonist = human M4 muscarinic receptor antagonists, primary screen, CHO cells, Fluo-8 calcium fluorescence; 360,000 compounds, 0.73% hits; CHO-hM4 cells, ACh EC80; Muscarinic acetylcholine receptor M4 (Homo sapiens), P08173; inhibition, % at 3 µM;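 active = inhibition above its plate's cutoff, the mean inhibition of sample wells plus 3 SD, cut at about 27% in these data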;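 also: 0% = acetylcholine EC80 with DMSO and 100% = DMSO without agonist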
M1 ag parental = counter-screen for M1 agonists: effect in parental CHO-K1 cells | Fluo-8 calcium fluorescence; scaled to maximal ATP response, vehicle zero | activation, % at 3 µM | 360,000 compounds, 0.48% hits | AID 602248, 2012; in the data active = activation above about 15%;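 also: untransfected CHO-K1 host cells lacking M1 receptor as counterscreen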
Starred values were filed as active, the others as inactive.

SMILES | CHO-K1 Ca antag | CHRM4 PAM | M4 ag | M1 PAM parental | CHRM4 antagonist | M1 ag parental
O=C(OCCC1Oc2cccnc2NC1=O)c1ccc(Cl)cc1 (stereo not drawn) | -7 | 8 | 7 | 2 | -2 | 5
COc1cc(CC(=O)OCC(=O)Nc2ccc(S(=O)(=O)N3CCCC3)cc2)cc(OC)c1OC | -5 | 9 | 4 | 5 | -3 | 1
CC1CCCN(CCOc2ccc(Br)cc2)C1 (stereo not drawn) | -10 | 12 | 4 | 19 | -8 | 2
COc1ccc(S(=O)(=O)N(C)CC(=O)Nc2ccccc2OC)cc1 | -16 | 1 | 2 | 21 | 34* | 1
Cc1sc(NC(=O)c2cccs2)c(C(N)=O)c1C | -16 | 18* | 1 | 11 | -1 | 0
CN1/C(=C\C(=O)COC(=O)c2ccco2)C(C)(C)c2ccccc21 | -10 | -7 | 4 | 17 | -2 | 6
COC(=O)CCC(=O)OC1(C)C(=O)C2=CN(C3CCCC3)C(c3ccc(OC)cc3)=CC2=C(Br)C1=O (stereo not drawn) | -13 | -4 | 2 | 16 | 20 | 1
O=C(CSC1=NS(=O)(=O)c2cc(Cl)ccc2N1)NCc1ccc(F)cc1 | 30* | -2 | 0 | -11 | 7 | 0
COc1ccc(OC)c(C2=NOC(C(=O)Nc3cc(C)nn3-c3ccccc3)C2)c1 (stereo not drawn) | 9 | -12 | 16 | 5 | 8 | 4
CCCN(CC(=O)Nc1ccccc1C)C(=O)c1ccc(-c2ccc([N+](=O)[O-])cc2)o1 | -6 | 4 | 7 | -15 | -6 | 1
CNC[C@@H]1Oc2cc(Br)ccc2S(=O)(=O)N([C@H](C)CO)C[C@@H]1C | 1 | -11 | 1 | 10 | -1 | 1
CN(C(=O)CSc1nccc(=O)[nH]1)C1CCCCC1 | 5 | 22* | 1 | -16 | -17 | 0
O=C(COc1coc(CN2CCc3ccccc3C2)cc1=O)Nc1ccc(Cl)cc1 | -3 | 3 | 1 | -12 | -13 | 0
Cc1ccc(/C=C/C(=O)NC2CCCCCCC2)o1 | 2 | 28* | 0 | -3 | 7 | 0
Cc1cc(C)c2c(N)c(C(=O)c3ccc(Cl)cc3)sc2n1 | -5 | 28* | 11 | 14 | -2 | 3
COc1ccc2[nH]c(=O)c(CN(C(=O)NC3CCCCC3)C3CCCCC3)cc2c1 | -8 | 13 | 0 | 6 | 7 | 0
COc1ccccc1-c1noc(CCC(=O)Nc2cc(C(F)(F)F)ccc2Cl)n1 | -9 | 24 | 2 | -8 | 31* | 0
CO/N=C/C(C#N)=C/c1ccc(OC)c(OC)c1 | -5 | 20* | -1 | 22 | -5 | 0
O=C(CNS(=O)(=O)c1c(Cl)cccc1Cl)OCC(=O)N1CCN(c2ccccc2)CC1 | 26* | -7 | 3 | -12 | 7 | 1
COc1ccc2c(C)cc(=O)[nH]c2c1 | -7 | 23* | 1 | 20 | -12 | 1
O=c1cc(O)c2c(=O)[nH]c(=O)n(-c3ccccc3)c2[nH]1 | 12 | 16* | 2 | -2 | 8 | 0
Cc1cc(Cl)ccc1NC(=S)NCCc1ccc(Cl)cc1 | 25* | -14 | 10 | -9 | 10 | 2
Cc1ccc(NS(=O)(=O)c2ccc(C(=O)NCc3cccnc3)cc2)cc1 | -10 | 0 | 5 | 13 | 0 | 6
CCOC(=O)C1CCCN(S(=O)(=O)c2cccc3nsnc23)C1 (stereo not drawn) | -13 | 1 | 2 | 2 | -4 | 1
CC(C)C(C)NC(=O)CN1C(=O)NC2(CCCc3ccccc32)C1=O (stereo not drawn) | 18 | -4 | 0 | -14 | 4 | 0
SMILES | CHO-K1 Ca antag | CHRM4 PAM | M4 ag | M1 PAM parental | CHRM4 antagonist | M1 ag parental
CCN(CC)C(=O)N1c2ccccc2C=Cc2ccccc21 | -6 | -8 | -3 | 19 | 4 | 1
O=C(N/N=C1/CC2CCC1C2)c1cc2ccccc2cc1O (stereo not drawn) | -1 | -4 | 1 | -10 | 13 | 1
Cc1onc(-c2ccccc2)c1C(=O)NNC(=S)NC(=O)c1ccc(Br)cc1 | -8 | -11 | 61* | -12 | 3 | 65*
O=C(Nc1ccccc1N1CCN(C(=O)c2ccccc2)CC1)c1cc(Br)ccc1Cl | 26* | -7 | 3 | -8 | 11 | 0
C#CCN(C)Cc1ccccc1 | -15 | 0 | 2 | 26 | -2 | 1
Cn1cnnc1SCCC(=O)Nc1ccccc1 | -1 | 38* | 1 | 12 | 7 | 0
COc1cccc2cc(C(=O)NCc3ccccn3)c(=O)oc12 | -5 | 22* | 2 | 12 | -1 | 0
COc1c(Br)cc(Br)cc1/C=N/NC(=O)c1cccnc1 | 2 | -6 | 3 | -7 | -2 | 1
CCCCCCCCCC[N+](C)(C)CC/C=C1/c2ccccc2Sc2ccc(Cl)cc21 | -16 | -20 | -1 | 0 | 41* | 0
Cc1ccc(C(=O)Sc2cccccc2=O)cc1 | 35* | -8 | 8 | -5 | 57* | 4
c1ccc(Sc2ccccc2CN2CCCC2)cc1 | 2 | -15 | 1 | 4 | 39* | 1
CN(C(=O)COC(=O)CNC(=O)CNC(=O)c1ccc(Cl)cc1Cl)c1ccccc1 | 1 | 0 | 0 | 9 | 8 | 0
Cc1c(Cl)c([N+](=O)[O-])nn1CCCC(=O)Nc1c(C)n(C)n(-c2ccccc2)c1=O | -9 | -42 | 1 | 18 | 27* | 1
Cc1nc(NCCCN2CCOCC2)c2cnn(-c3ccccc3)c2n1 | -15 | 4 | 1 | 9 | -2 | 1
O=C1c2cc(S(=O)(=O)N(CCO)CCO)ccc2-c2ccc(S(=O)(=O)N(CCO)CCO)cc21 | 3 | -1 | 0 | 18 | 2 | 16*
COc1ccccc1NS(=O)(=O)c1cc(NC(=S)NCC2CCCO2)ccc1C (stereo not drawn) | 8 | -4 | 19 | 12 | -15 | 6
N#Cc1c(C(F)(F)F)cc(-c2ccccc2)n(N)c1=O | 31* | 3 | 2 | -5 | -11 | 3
CCOc1cc(/C=C2\SC(=S)N(C(C(=O)O)c3ccccc3)C2=O)ccc1O (stereo not drawn) | 9 | -28 | 52* | 0 | 10 | 29*
CC(C)N1CCC1(C)C(=O)Nc1ccc(-n2cccc2)cc1 (stereo not drawn) | 9 | 2 | 0 | -1 | -6 | 0

Screening data: PubChem, The Scripps Research Institute Molecular Screening Center
